Measurements as given in PubChem BioAssay AID950 (NMMLSC, 2007).
Hit rate of the full screen: of about 190,000 compounds, about 120 (0.063%) were called active. No stated cut-off is given here; in the data, active means inhibition above about 40%; inconclusive means no clear call, values can overlap the other calls; inactive means below that. What follows is part of a selection rich in actives, with near analogues and random picks from the rest.

target: Apoptosis regulator Bcl-2 (Homo sapiens) (UniProt P10415); experiment: Bcl-2 and Bim peptide interaction disruptors – biochemical, multiplexed, human Bcl-2 family, primary screen (AID 950); conditions: Bead-based flow cytometry, Bim peptide-Bcl-2 binding; at 10 µM; hits give high values;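 further: 0% = no compound wells with probe peptide and 100% = reference peptide inhibitor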
Sequence (P10415 whole entry, looked up): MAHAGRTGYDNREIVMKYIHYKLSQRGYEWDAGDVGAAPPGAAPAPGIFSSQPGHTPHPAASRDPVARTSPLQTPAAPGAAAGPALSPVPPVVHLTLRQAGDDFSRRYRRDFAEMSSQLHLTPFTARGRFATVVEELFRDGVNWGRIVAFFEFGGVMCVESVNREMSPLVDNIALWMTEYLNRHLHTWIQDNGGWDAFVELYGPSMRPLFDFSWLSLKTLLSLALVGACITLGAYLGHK

SMILES | inhibition
Cc1sc2c(c1C)c(=O)n(-c1ccccc1)c(=O)n2CC(=O)NCC1CCCO1 (configuration not stated) | 1% (inactive)
COC(=O)Cc1ccc(OCC(=O)Nc2ccc(OC(F)(F)F)cc2)cc1 | -5% (inactive)
Cc1cccc(NC(=O)CN2C(=O)c3ccccc3C2=O)c1C | 0% (inactive)
COc1ccc(C[C@H]2CN3C(=NC[C@H]3C)N2CCNC(=O)CCC2CCCCC2)cc1 | 0% (inactive)
COc1ccc(/C=C/C(=O)OCC(=O)NCc2cccs2)cc1OC | 0% (inactive)
CC1(C)CC(=O)C(C2c3ccccc3S(=O)(=O)c3ccccc32)C(=O)C1 | 0% (inactive)
CCCCN(C(=O)COc1ccc(NC(C)=O)cc1)C1CCS(=O)(=O)C1 (configuration not stated) | -3% (inactive)
CCCc1cc(=O)[nH]c(SCc2cc(=O)oc3c(C)c(C)ccc23)n1 | -3% (inactive)
COC(=O)c1cc(C)sc1NC(=O)CC1Nc2ccccc2NC1=O (configuration not stated) | 0% (inactive)
COc1cccc(NC(=O)CN(C)CC(=O)Nc2ccc3c(c2)CCC3)c1 | 0% (inactive)
N/C(=N\OC(=O)c1ccc([N+](=O)[O-])cc1)c1ccccn1 | -3% (inactive)
Cc1ccc(NC(=S)NC(=O)/C=C/c2ccc(Cl)cc2)cc1 | -10% (inactive)
COc1ccc(NC(=S)Nc2ccc(S(N)(=O)=O)cc2)c(C)c1 | -4% (inactive)
C=CCOc1ccc(/C=N/NC(=O)C(C)Sc2ccccn2)cc1OCC (configuration not stated) | -6% (inactive)
O=[N+]([O-])/C(N=Nc1ccccc1)=N\Nc1ccccc1 | -1% (inactive)
O=C(NNS(=O)(=O)c1ccc(F)cc1)c1cnccn1 | 0% (inactive)
CCc1nnc(NC(=O)CCN(c2ccc(C)cc2)S(=O)(=O)c2ccccc2)s1 | 0% (inactive)
CCOC(=O)c1sc(NC(=O)CSc2nc(O)c(Cc3ccccc3)c(=O)[nH]2)nc1C | 0% (inactive)
Cc1cccc(/C(N)=N/OC(=O)c2ccccc2Cl)c1 | -7% (inactive)
Clc1ccc(CSc2nnc(/C=C/c3ccccc3)o2)c(Cl)c1 | -8% (inactive)
CSCc1cc(N2CCOCC2)nc(SCc2ccc(Cl)cc2Cl)n1 | -12% (inactive)
CCOc1cc(/C=C2/C(=N)N3OC(C)=CC3=NC2=O)ccc1OC | 2% (inactive)
O=c1cnnc(Nc2ccccc2)[nH]1 | -1% (inactive)
c1ccc(Cc2cc[n+](Cc3ccccc3)cc2)cc1 | 0% (inactive)
CC1(C)OC(=O)C(=CSc2ccc(C(C)(C)C)cc2)C(=O)O1 | -3% (inactive)

SMILES | inhibition
Fc1cccc(CSc2nnc3ccc(-c4ccncc4)nn23)c1 | 3% (inactive)
O=C(C1CCCO1)N(c1ccc(F)cc1)C1C=CS(=O)(=O)C1 (configuration not stated) | -2% (inactive)
CC(C)c1ccc(C2C(C#N)=C(N)Oc3c2oc(CO)cc3=O)cc1 (configuration not stated) | -2% (inactive)
CN(CC(=O)Nc1ccccc1F)CC(=O)Nc1ccccc1Br | -5% (inactive)
COc1ccc(/C(C)=N/Nc2cc(C(F)(F)F)ccc2Cl)c(OC)c1 | 2% (inactive)
C#CCOCCOCCOCCNc1nc(N2CCN(C(=O)[C@H](C(C)C)n3cc(CCO)nn3)CC2)nc(N2CCN(C(=O)[C@H](C(C)C)n3cc(CCO)nn3)CC2)n1 | -3% (inactive)
O=C(c1ccc(N2CCOCC2)c([N+](=O)[O-])c1)N1CCN(S(=O)(=O)c2cccs2)CC1 | 0% (inactive)
O=C(NCc1ccc(Cl)cc1)NCc1ccc(Cl)cc1 | -4% (inactive)
CC(=O)c1ccc(NC(=O)C(C)N(C)CC(=O)Nc2ccccc2Cl)cc1 (configuration not stated) | 1% (inactive)
O=C(Nc1ccccc1C(=O)N1CCCCCC1)c1ccccc1Cl | -4% (inactive)
O=C(CNCc1ccco1)Nc1cc(S(=O)(=O)N2CCOCC2)ccc1N1CCCC1 | -2% (inactive)
CCOc1ccc2c(=O)c(-c3ccc4c(c3)OCCCO4)c(C)oc2c1 | -3% (inactive)
CC1CCN(C(=S)c2cccc(O)c2)CC1 | -5% (inactive)
CCCCCNC(=O)c1cccnc1SCC(=O)Nc1ccccc1OC | -2% (inactive)
COc1cccc(NC(=O)NCc2ccc(F)cc2)c1 | 0% (inactive)
CCc1ccc(C2N3CC4([N+](=O)[O-])CN2CC([N+](=O)[O-])(C3)C4(C)C)cc1 (configuration not stated) | -9% (inactive)
O=C(CCC(=O)N1CCCC1)Nc1ccc([N+](=O)[O-])cc1 | -2% (inactive)
COc1cc(COCC(O)CN2CCN(Cc3ccc4c(c3)OCO4)CC2)cc(OC)c1OC (configuration not stated) | -1% (inactive)
O=C(CC(=O)N/N=C\c1cccc(Cl)c1Cl)NCc1ccccc1 | -2% (inactive)
CCOC(=O)CNC(=O)/C=C/c1c(Cl)cccc1Cl | 4% (inactive)
CCc1ccc(NC(=O)Cn2nc(C)c([N+](=O)[O-])c2C)cc1 | -2% (inactive)
O=C(COC(=O)Cn1cnc2ccccc21)Nc1cccc2c1C(=O)c1ccccc1C2=O | -1% (inactive)
CC(C)(CNC(=O)c1ccc(Cl)c(S(=O)(=O)N2CCc3ccccc3C2)c1)N1CCOCC1 | 0% (inactive)
CCN(CC)c1ccc2c(Nc3ccccc3)c(C=O)c(=O)oc2c1 | -4% (inactive)
Cc1ccc(-c2nc(C#N)c(NCCCn3ccnc3)o2)cc1 | -2% (inactive)

SMILES | inhibition
CN(NC(=O)C1CC(=O)N(c2ccccc2)C1)C1=NS(=O)(=O)c2ccccc21 (configuration not stated) | -2% (inactive)
Cc1ccc(Cl)cc1NC(=S)N(CCN(C)C)Cc1cccs1 | -4% (inactive)
Cc1nnc(N/N=C/C2CC=CCC2)[nH]c1=O (configuration not stated) | 2% (inactive)
O=C(O)CS/C(=C\c1ccc(F)cc1)c1nc2ccccc2s1 | 7% (inactive)
Nc1nnc(SCn2nnc3ccccc3c2=O)s1 | -5% (inactive)
COCCN(C(=O)C(C)C)c1nnc(-c2ccc(C(C)(C)C)cc2)s1 | -5% (inactive)
CCOC(=O)C1CCN(c2ncnc3c2c(-c2ccccc2)cn3-c2ccc(C)cc2)CC1 | -5% (inactive)
CCOc1ccc(NC(=O)CC2C(=O)N(c3ccccc3)C(=O)N2CCOC)cc1 (configuration not stated) | 1% (inactive)
COc1cccc(CNC(=O)CCC2CCCN(C(=O)c3cc(C)[nH]n3)C2)c1 (configuration not stated) | -4% (inactive)
COc1ccc(C(=O)C[n+]2ccc(N)c(C)c2C)cc1 | -1% (inactive)
O=C(c1ccc(Br)o1)N(c1ccccn1)C1CCCCC1 | -16% (inactive)
CCCCC(=O)NCc1ccc(F)cc1 | 0% (inactive)
CC(C)CNC(=S)NC(=O)c1ccc(Cl)cc1 | 0% (inactive)
CCOC(=O)CCNC(=O)N1CCCC(C(=O)c2ccccc2SC)C1 (configuration not stated) | 2% (inactive)
COc1ccc(N2CCN(C(=S)Nc3ccc(S(N)(=O)=O)cc3)CC2)cc1 | -3% (inactive)
O=C(Oc1c(-c2ccco2)oc2ccccc2c1=O)c1cccnc1 | -4% (inactive)
CCC(NC(=O)c1ccccc1NC(=O)c1ccccc1)C(=O)NNC(=O)CSc1nc2ccccc2o1 (configuration not stated) | -6% (inactive)
CN(C)CCOCCOc1ccc(Cl)c2ccccc12 | -7% (inactive)
CCOc1ccc(NC(=O)COc2ccc(C(=O)NC3CCCc4ccccc43)cc2OC)cc1 (configuration not stated) | -6% (inactive)
O=C(N/N=C1\CCSC1)c1cc(Cl)ccc1O | 3% (inactive)
C=C1C2C[C@H](O)C(C)(C)[C@@]2(O)[C@H](O)C[C@]23C[C@@](C)(O)[C@H](CC[C@H]12)[C@H]3O (some centres not stated) | 0% (inactive)
O=C(/C=C/c1ccccc1Cl)Nc1ccc(S(=O)(=O)Nc2ncccn2)cc1 | -1% (inactive)
Cc1cc(C)cc(C(=O)N2CCN=C2SCc2ccc([N+](=O)[O-])cc2)c1 | -3% (inactive)
COC(=O)C1=C(C)N(C)C(=S)NC1c1cc(OC)ccc1OC (configuration not stated) | -5% (inactive)
Cn1ncc(N2CCN(S(=O)(=O)c3ccc(Br)cc3)CC2)c(Cl)c1=O | -9% (inactive)

SMILES | inhibition
Cc1ccc(S(=O)(=O)NC2(C(F)(F)F)NC(=O)N(CCc3ccccc3)C2=O)cc1 (configuration not stated) | -1% (inactive)
COc1cccc(CN(C)CC(=O)NCc2ccccc2Cl)c1OC | 0% (inactive)
O=C(NCc1ccncc1)C(=O)NCc1ccco1 | -1% (inactive)
CCOC(=O)C1CCCN(C(=O)/C=C/c2ccc(OC)cc2)C1 (configuration not stated) | -3% (inactive)
Cn1c(=N)n(CC(O)c2cccs2)c2ccccc21 (configuration not stated) | -1% (inactive)
Cc1ccc(C(NC(=O)N2CCCC2)C(Cl)(Cl)Cl)cc1F (configuration not stated) | -1% (inactive)
O=C(Cc1ccc([N+](=O)[O-])cc1)N/N=C/c1ccco1 | -4% (inactive)
NS(=O)(=O)c1ccc(NC(=O)COC(=O)C2(c3ccc(F)cc3)CCCC2)cc1 | -9% (inactive)
Cc1cc(Cl)c(S(=O)(=O)NCC2CCCO2)cc1OCC(N)=O (configuration not stated) | 79% (active)
O=S(=O)(c1ccccc1)c1nc(-c2ccccc2F)oc1NCc1cccnc1 | 2% (inactive)
O=C(c1cccc(S(=O)(=O)N2CCCC2)c1)N(Cc1ccco1)C1CCS(=O)(=O)C1 (configuration not stated) | -3% (inactive)
CN1C(=O)/C(=C\c2cc(Br)cs2)c2ccccc21 | -2% (inactive)
CC1(C)C(c2cccs2)=[N+]([O-])C2(CCCCC2=O)N1O (configuration not stated) | -5% (inactive)
CSc1ccc(/C=N/NC(=O)c2cccc(Cl)c2)cc1 | -7% (inactive)
Cc1ccc(C(=O)N2CC(=O)Nc3ccccc32)o1 | -6% (inactive)
Cc1cc(C)c(C2C3=C(Nc4c2c(C)nn4-c2ccccn2)c2ccccc2C3=O)c(C)c1 (configuration not stated) | -2% (inactive)
CCOc1ccc(NC(=O)c2ccc(CSc3nnnn3C)cc2)cc1 | -9% (inactive)
CC(=O)Nc1ccc(S(=O)(=O)NC2(C(F)(F)F)C(=O)Nc3c2c(=O)[nH]c(=O)n3Cc2ccccc2)cc1 (configuration not stated) | -4% (inactive)
CSCc1cc(N(C)C)nc(SCc2ccc(Cl)cc2Cl)n1 | 76% (active)
COc1cc(OC)c(C(=O)OC(C)C(=O)Nc2cc(C(F)(F)F)ccc2Cl)cc1OC (configuration not stated) | -3% (inactive)
Cc1cc(Cl)c(S(=O)(=O)NCCC(=O)O)cc1OCC(N)=O | -7% (inactive)
CCC(=O)Nc1ccc(Nc2nc(Cl)nc(Nc3ccc(NC(=O)CC)cc3)n2)cc1 | 0% (inactive)
